Measurements published in PubChem BioAssay (EPA / NIEHS).
Records with an inconclusive call do not appear. Active and inactive are the calls of the source. How the source made its calls, unless noted: active means hit-call score of the fitted dose curve at least 0.9, where 1 is the maximum; inconclusive means response in the unintended direction; inactive means score below 0.9.

Key:
[1] = target: X-box-binding protein 1 (Homo sapiens) (UniProt P17861); experiment: ATG_Xbp1_CIS: Attagene CIS-FACTORIAL HepG2 Assay for human X-box Binding Protein 1 (XBP1) (AID 2282972; active means hit-call score of the fitted dose curve at least 0.9, where 1 is the maximum; inactive means score below 0.9); settings: HepG2 XBP1 cis-element reporter, Attagene multiplex; actives raise or lower the signal
X-box-binding protein 1 (Homo sapiens), sequence (P17861 whole entry, looked up): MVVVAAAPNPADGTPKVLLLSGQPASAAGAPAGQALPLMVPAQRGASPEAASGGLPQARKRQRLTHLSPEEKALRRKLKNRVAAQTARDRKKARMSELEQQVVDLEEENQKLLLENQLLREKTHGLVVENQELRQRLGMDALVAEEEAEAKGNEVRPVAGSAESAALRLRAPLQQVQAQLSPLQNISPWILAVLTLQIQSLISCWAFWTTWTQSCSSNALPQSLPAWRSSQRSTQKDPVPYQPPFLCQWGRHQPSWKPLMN
Method in brief: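 Reporter transcripts were quantified by RT-PCR with fluorescent primer extension and capillary electrophoresis after 24 h chemical exposure. Cells: transiently transfected HepG2 carrying cis-regulated reporter constructs; data fitted bidirectionally relative to DMSO.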

[2] = ATG_M_19_TRANS: Attagene TRANS-FACTORIAL HepG2 Assay for M19 Transcription Factor (Internal Marker) (AID 2282974); settings: HepG2 Attagene TRANS-FACTORIAL M19 internal marker reporter
Method in brief: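 Measured here: internal-marker reporter transcript from HepG2 cells transfected with MRTUs, harvested at 24 h. cDNA PCR products were 6-FAM labelled by primer extension, cut with HpaI for 2 h at 37 C, and resolved by CE.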

[3] = target: Bile acid receptor (Homo sapiens) (UniProt Q96RI1); experiment: ATG_FXR_TRANS: Attagene TRANS-FACTORIAL HepG2 Assay for Farnesoid X Receptor (FXR) (AID 2282979); settings: HepG2 Attagene TRANS FXR-GAL4 reporter transcription;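 further: hits raise reporter mRNA above DMSO so AC50 marks FXR activation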
Bile acid receptor (Homo sapiens), sequence (Q96RI1 whole entry, looked up, the tested form may be a part): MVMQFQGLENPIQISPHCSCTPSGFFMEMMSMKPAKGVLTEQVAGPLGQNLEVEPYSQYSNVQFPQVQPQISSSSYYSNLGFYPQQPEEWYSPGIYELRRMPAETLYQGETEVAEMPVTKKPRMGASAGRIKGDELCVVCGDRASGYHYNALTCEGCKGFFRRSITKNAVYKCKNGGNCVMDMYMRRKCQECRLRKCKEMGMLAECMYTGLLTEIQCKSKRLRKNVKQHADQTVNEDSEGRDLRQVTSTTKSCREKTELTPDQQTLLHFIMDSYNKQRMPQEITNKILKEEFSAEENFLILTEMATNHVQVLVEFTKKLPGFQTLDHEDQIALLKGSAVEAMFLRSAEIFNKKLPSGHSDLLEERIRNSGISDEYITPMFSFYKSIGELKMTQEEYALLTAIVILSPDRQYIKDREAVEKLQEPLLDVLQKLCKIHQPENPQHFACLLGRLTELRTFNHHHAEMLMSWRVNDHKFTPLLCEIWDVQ
Method in brief: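 Transient transfection of HepG2 with multiplexed GAL4-UAS reporter units; exogenous FXR-GAL4 chimera. Dose 24 h → TriZol RNA → oligo(dT) RT → PCR, 6-FAM primer extension, HpaI cut → CE. Gain vs DMSO.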

[4] = target: Oxysterols receptor LXR-alpha (Homo sapiens) (UniProt Q13133); experiment: ATG_LXRa_TRANS: Attagene TRANS-FACTORIAL HepG2 Assay for human Liver X Receptor alpha (LXRa) (AID 2282980); settings: HepG2 Attagene TRANS reporter, LXRa transactivation
Oxysterols receptor LXR-alpha (Homo sapiens), sequence (Q13133 whole entry, looked up, the tested form may be a part): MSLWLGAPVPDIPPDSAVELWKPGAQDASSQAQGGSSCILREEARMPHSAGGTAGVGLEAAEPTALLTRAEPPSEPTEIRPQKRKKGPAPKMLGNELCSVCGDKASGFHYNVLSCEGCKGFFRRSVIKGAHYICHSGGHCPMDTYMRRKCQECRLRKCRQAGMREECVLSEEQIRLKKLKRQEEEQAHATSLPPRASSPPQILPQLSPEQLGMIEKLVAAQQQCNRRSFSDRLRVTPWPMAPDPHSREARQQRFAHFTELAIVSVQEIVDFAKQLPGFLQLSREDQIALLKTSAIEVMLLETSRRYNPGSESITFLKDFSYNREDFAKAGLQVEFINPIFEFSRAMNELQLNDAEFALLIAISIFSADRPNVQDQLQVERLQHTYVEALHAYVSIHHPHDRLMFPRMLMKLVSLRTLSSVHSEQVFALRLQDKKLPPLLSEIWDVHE
Method in brief: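 Transfect HepG2 with GAL4-UAS multiplex reporter constructs (TRANS format, chimeric receptor-GAL4); treat 24 h; extract RNA, reverse-transcribe, PCR-amplify, FAM-label, HpaI-digest; resolve fragments by capillary electrophoresis. Upward response vs DMSO.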

[5] = target: Hepatocyte nuclear factor 4-alpha (Homo sapiens) (UniProt P41235); experiment: ATG_HNF4a_TRANS: Attagene TRANS-FACTORIAL HepG2 Assay for human Hepatocyte Nuclear Factor 4 alpha (HNF4a) (AID 2282982); settings: HepG2 HNF4a transactivation reporter, mRNA readout
Hepatocyte nuclear factor 4-alpha (Homo sapiens), sequence (P41235 whole entry, looked up, the tested form may be a part): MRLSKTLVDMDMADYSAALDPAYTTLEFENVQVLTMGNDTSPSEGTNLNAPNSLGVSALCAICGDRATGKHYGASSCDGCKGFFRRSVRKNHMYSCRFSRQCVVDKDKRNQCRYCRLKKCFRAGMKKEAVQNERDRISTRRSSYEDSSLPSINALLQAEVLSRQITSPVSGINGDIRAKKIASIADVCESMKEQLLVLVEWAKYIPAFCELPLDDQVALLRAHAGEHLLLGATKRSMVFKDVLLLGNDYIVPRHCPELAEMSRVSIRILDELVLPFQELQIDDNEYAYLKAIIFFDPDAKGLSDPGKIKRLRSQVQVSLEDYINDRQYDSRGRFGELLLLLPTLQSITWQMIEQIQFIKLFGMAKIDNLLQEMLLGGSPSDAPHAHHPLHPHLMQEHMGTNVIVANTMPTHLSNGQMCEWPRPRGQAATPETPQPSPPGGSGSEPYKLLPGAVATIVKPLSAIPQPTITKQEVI
Method in brief: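 Using HepG2 liver cells transfected with GAL4-UAS reporter units, chemical-induced mRNA increases were assessed after 24 hours. Fluorescent RT-PCR fragments were separated by capillary electrophoresis and compared with DMSO negative controls.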

[6] = ATG_GAL4_TRANS: Attagene TRANS-FACTORIAL HepG2 Assay for GAL4 (Internal Marker) (AID 2282976); settings: HepG2 Attagene TRANS GAL4 internal marker reporter
Method in brief: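 First, HepG2 cells were transfected with reporter units under GAL4-UAS control. Next, they were treated with chemical for 24 h. Finally, RNA was reverse-transcribed, PCR-amplified, FAM-labelled and resolved by capillary electrophoresis, with induction scored against DMSO.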

[7] = target: Oxysterols receptor LXR-beta (Homo sapiens) (UniProt P55055); experiment: ATG_LXRb_TRANS: Attagene TRANS-FACTORIAL HepG2 Assay for human Liver X Receptor beta (LXRb) (AID 2282981); settings: HepG2 Attagene TRANS GAL4-LXRb reporter, mRNA
Oxysterols receptor LXR-beta (Homo sapiens), sequence (P55055 whole entry, looked up, the tested form may be a part): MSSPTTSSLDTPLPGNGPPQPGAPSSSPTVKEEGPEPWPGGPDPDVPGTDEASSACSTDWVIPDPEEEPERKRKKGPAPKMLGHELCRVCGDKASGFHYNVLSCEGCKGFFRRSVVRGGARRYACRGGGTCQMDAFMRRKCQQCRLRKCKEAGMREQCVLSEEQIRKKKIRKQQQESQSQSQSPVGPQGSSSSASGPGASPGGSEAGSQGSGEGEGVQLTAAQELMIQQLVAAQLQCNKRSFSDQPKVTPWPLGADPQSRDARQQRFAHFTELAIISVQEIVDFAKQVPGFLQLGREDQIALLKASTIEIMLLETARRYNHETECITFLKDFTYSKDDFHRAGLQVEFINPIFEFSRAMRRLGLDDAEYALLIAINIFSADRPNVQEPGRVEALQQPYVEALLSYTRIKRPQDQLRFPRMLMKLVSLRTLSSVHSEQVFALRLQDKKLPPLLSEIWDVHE
Method in brief: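 Liver-derived HepG2 cells transfected with Gal4-responsive reporters were dosed for 24 h. Activation was scored as rise in reporter mRNA, by RT-PCR and capillary electrophoresis, above DMSO baseline.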

[8] = target: Glucocorticoid receptor (Homo sapiens) (UniProt P04150); experiment: ATG_GR_TRANS: Attagene TRANS-FACTORIAL HepG2 Assay for human Glucocorticoid Receptor (GR) (AID 2282978); settings: HepG2 Attagene TRANS GR reporter, mRNA transcription;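 further: activators score as hits since higher reporter transcript over DMSO is fitted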
Glucocorticoid receptor (Homo sapiens), sequence (P04150 whole entry, looked up, the tested form may be a part): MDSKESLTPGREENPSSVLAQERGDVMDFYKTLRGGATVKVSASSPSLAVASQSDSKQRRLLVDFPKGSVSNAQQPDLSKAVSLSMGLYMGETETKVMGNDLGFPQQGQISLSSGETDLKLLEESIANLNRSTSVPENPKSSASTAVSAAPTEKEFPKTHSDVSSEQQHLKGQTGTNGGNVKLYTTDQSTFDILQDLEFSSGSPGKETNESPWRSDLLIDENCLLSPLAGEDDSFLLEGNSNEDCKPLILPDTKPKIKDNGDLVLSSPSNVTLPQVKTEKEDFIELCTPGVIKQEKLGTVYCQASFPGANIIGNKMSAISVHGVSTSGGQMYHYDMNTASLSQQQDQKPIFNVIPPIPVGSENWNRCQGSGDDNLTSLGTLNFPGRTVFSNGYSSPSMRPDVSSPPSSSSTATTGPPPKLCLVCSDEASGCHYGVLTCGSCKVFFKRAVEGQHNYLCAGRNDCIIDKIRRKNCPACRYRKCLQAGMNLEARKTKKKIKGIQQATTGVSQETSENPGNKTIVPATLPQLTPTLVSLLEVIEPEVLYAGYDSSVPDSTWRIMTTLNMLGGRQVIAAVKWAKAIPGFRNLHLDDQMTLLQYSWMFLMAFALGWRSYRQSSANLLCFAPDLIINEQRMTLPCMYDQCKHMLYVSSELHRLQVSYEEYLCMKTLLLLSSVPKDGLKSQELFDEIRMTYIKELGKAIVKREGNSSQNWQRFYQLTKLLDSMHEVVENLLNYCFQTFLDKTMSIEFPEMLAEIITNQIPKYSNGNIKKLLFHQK
Method in brief: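 Measurement of GAL4-UAS-driven reporter mRNA in human HepG2 liver cells 24 h post-dosing, using RT-PCR with fluorescent labelling and capillary electrophoresis; the transfected constructs report exogenous NR-GAL4 chimera activity, fitted upward against DMSO.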

[9] = target: Estrogen-related receptor gamma (Homo sapiens) (UniProt P62508); experiment: ATG_ERRg_TRANS: Attagene TRANS-FACTORIAL HepG2 Assay for human Estrogen-Related Receptor gamma (ERRg) (AID 2282977); settings: HepG2 Attagene TRANS reporter, ERRg transactivation;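 further: hits increase reporter signal over DMSO so potencies reflect activators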
Estrogen-related receptor gamma (Homo sapiens), sequence (P62508 whole entry, looked up, the tested form may be a part): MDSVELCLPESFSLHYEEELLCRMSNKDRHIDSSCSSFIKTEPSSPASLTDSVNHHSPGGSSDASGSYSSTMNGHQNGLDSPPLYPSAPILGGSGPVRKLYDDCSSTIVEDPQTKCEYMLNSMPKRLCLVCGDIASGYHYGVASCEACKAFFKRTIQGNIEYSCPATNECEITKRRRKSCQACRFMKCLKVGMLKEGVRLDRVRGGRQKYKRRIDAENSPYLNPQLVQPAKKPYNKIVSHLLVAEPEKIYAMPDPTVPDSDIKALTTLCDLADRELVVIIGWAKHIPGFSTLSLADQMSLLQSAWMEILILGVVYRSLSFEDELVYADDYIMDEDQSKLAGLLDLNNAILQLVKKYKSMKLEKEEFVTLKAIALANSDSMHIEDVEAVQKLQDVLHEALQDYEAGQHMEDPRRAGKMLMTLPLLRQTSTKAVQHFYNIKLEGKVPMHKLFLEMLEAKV
Method in brief: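 Readout: fluorescent reporter-mRNA fragments resolved by capillary electrophoresis after RT-PCR and HpaI cut. Cells: transiently transfected HepG2 carrying GAL4-UAS reporters driven by exogenous NR-Gal4 chimeras, dosed 24 h. Activity fitted upward relative to DMSO baseline.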

Measured: AC50

C=C(C)C#N
inactive: [1] | [2] | [3] | [4] | [5]

N#CCCO
inactive: [1] | [6] | [4] | [7] | [5]

CC(C)c1cccc(C(C)C)c1O
inactive: [1] | [2] | [7]

CCC[CH2][Sn]([CH2]CCC)([CH2]CCC)[O]C(=O)c1ccccc1
active: [5] 0.638 µM
inactive: [1] | [6] | [7]

ClC(Cl)=C(Cl)C(Cl)=C(Cl)Cl
active: [1] 137 µM
inactive: [2] | [8] | [4] | [7] | [5]

NC(=S)Nc1ccccc1
inactive: [1] | [2] | [7] | [5]

COc1ccccc1OC
inactive: [1] | [9] | [8] | [4] | [7] | [5]

Cc1ccccc1C(=O)Nc1cccc(OC(C)C)c1
inactive: [1] | [2] | [8] | [4] | [7] | [5]

Cc1ccccc1N
inactive: [1] | [2] | [7] | [5]

CCOP(=S)(OCC)SCSP(=S)(OCC)OCC
active: [4] 7.73 µM | [7] 18.9 µM
inactive: [1] | [2] | [8] | [5]

O=C(O)Cc1ccccc1
inactive: [1] | [2] | [3] | [5]

COc1cc2c(cc1OC)[C@@]13CCN4CC5=CCO[C@H]6CC(=O)N2[C@H]1[C@H]6[C@H]5C[C@H]43
inactive: [1] | [2] | [5]

CCOP(OCC)OCC
inactive: [1] | [6] | [3] | [4] | [7] | [5]

Nc1cccc2ccccc12
inactive: [1] | [2] | [7]

Nc1ccc(N=Nc2ccc(-c3ccc(N=Nc4c(S(=O)(=O)O)cc5cc(S(=O)(=O)O)c(N=Nc6ccccc6)c(O)c5c4N)cc3)cc2)c(N)c1
inactive: [1] | [4] | [7] | [5]

CC(C)(C)c1cc(O)ccc1O
inactive: [8]
active: [1] 109 µM

CCOP(=O)(CN(CCO)CCO)OCC
inactive: [1] | [7]

ClCc1ccccn1
inactive: [7] | [5]
active: [1] 65.6 µM
